Results filed as inconclusive are left out. The source made the active and inactive calls. Rule for the calls: active = hit-call score of the fitted dose curve at least 0.9, where 1 is the maximum; inconclusive = response in the unintended direction; inactive = score below 0.9.

The assay is described as follows: TOX21_p53_BLA_p4_viability: Viability Assessment in the Tox21 HCT-116 p53 Agonism Beta-lactamase Assay, Phase 4 (AID 2283597).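 Note: hits lower the luminescence signal meaning cytotoxicity.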 The text has this:
TOX21_p53_BLA_p4 is a cell-based, single-readout assay that uses HCT116, a human intestinal cell line, […] in a 1536-well plate.TOX21_p53_BLA_p4_viability is an assay readout measuring cellular ATP content and detected with CellTiter-Glo Luciferase-coupled ATP quantitation.TOX21_p53_BLA_p4_viability used a type of viability reporter where loss-of-signal activity can be used to understand changes in the cell viability. Furthermore, this assay endpoint can be referred to as a secondary readout, because this assay has produced multiple assay endpoints where this one serves a viability function. To generalize the intended target to other relatable targets, this assay endpoint is annotated to the cell cycle intended target family, where the subfamily is cytotoxicity.
Thawing Method: Place 14 mL of pre-warmed thaw medium into a 15 mL of conical tub. Remove the vial of cells to be thawed from liquid nitrogen and thaw rapidly by placing at 37C in a water bath with gentle agitation for 1-2 minutes. Decontaminate the vial by wiping with 70% ethanol before opening in a biological safety cabinet. Transfer the vial contents drop-wise into 14 mL of thaw medium in a sterile 15-mL conical tub. Centrifuge cells at 900 rpm for 4 minutes and resuspend in thaw medium. Transfer contents to the T75 tissue culture flask containing Thaw Medium and place flask in a humidified 37C/5% CO2 incubator. Switch to growth medium at first passage.Propagation Method: Aspirate medium, rinse once in DPBS, add 0.25% Trypsin/EDTA and swirl to coat the cell evenly. Add an equal volume of Growth Medium to inactivate Trypsin after 2-3 minutes incubation at 37C. Centrifuge cells at 900 rpm for 4 minutes and resuspend in growth medium. Cell should be passage or fed at least twice a week.Assay Protocol: Harvest cells from culture in growth medium and resuspend in assay medium. 2.2 Dispense 4000 cells/5 uL/well into 1536-well black/clear bottom plates using a Multidrop dispenser. After the cells were incubated at 37C for 5 hours, 23 nL of compounds dissolved in DMSO were transferred to the assay plate by a PinTool resulting in a 217-fold dilution. Incubate the plates for 16 hours at 37C, 5% CO2. Add 1 uL of 6X LiveBLAzer FRET B/G (CCF4-AM) Substrate Mixture to each well using a BioRAPTR dispenser and incubate the plates at room temperature for 2 hours. Measure fluorescence intensity at 460 and 530 nm emission and 405 nm excitation by an Envision detector. Data is expressed as the ratio of 460nm/530nm emissions. Add 4 uL of Cell-titer Glo to each well using BioRAPTR and incubate the plates at room temperature for […]. For cell viability readout that measures cytotoxicity, 4 ul/well of CellTiter-Glo reagent was added into the assay plates using a Flying Reagent Dispenser. After 30 min incubation at room temperature, the luminescence intensity in the plates was measured using a ViewLux plate reader.
In the case of `N[C@@H](CCC(=O)Nc1ccc([N+](=O)[O-])cc1)C(=O)O`, the outcome was inactive. For `CCC(CO)(CO)[N+](=O)[O-]`, the molecule was classed as inactive. As for `[Cl-].[Cl-].[NH-]CC[NH-].[Pt+4]`, the call was inactive. For the molecule `COC(=O)C(C)O` (stereo not given), the outcome was inactive. `C[C@](N)(Cc1ccc(O)cc1)C(=O)O`: the outcome was inactive. Consider `OC(CCCN1CCCCC1)(c1ccccc1)c1ccccc1`, for which the molecule was called inactive. `CC(COc1ccccc1)NN` (stereo not given): the call was inactive.

With `Nc1nc(CC(=O)O)cs1`, the outcome was inactive. Next, `COc1ccc(Nc2ccc(OC)cc2)cc1`: “inactive”; `O=C(NNCS(=O)(=O)O)c1ccncc1`: “inactive”; `Cc1ccc(C(C)(C)c2ccc(C)cc2)cc1`: “inactive”. As to `O=C(O)[C@H]1CN(C/C=C/P(=O)(O)O)CCN1`, the call was inactive. Consider `CCCCNc1c(C(=O)OCC)c(C)nc2c1cnn2CC`, for which the outcome was inactive.

`Nc1c2c(nc3ccccc13)CCCC2O` (stereo not given): the result was inactive.

Consider `CCC(C)(C)CC`, for which the result was inactive. On to `C=COCCCCO`, for which the molecule was classed as inactive.

In the case of `CC1(C)O[C@@H]2C[C@H]3[C@@H]4CCC5=CC(=O)CC[C@]5(C)[C@@]4(F)[C@@H](O)C[C@]3(C)[C@]2(C(=O)CCl)O1`, the molecule was called inactive. Next, `CCc1ccc(Br)cc1`: “inactive”. Turning to `O=CC1CC=CCC1` (stereo not given), the result was inactive. Next, `Nc1nc(NC2CC2)c2ncn([C@H]3C=C[C@@H](CO)C3)c2n1`: “inactive”.

For `Cc1ccnc2c1NC(=O)c1cccnc1N2C1CC1`, the call was inactive. The entry for `CO[C@@]1(NC(=O)C2SC(=C(C(N)=O)C(=O)O)S2)C(=O)N2C(C(=O)O)=C(CSc3nnnn3C)CS[C@@H]21` (stereo not given in full) is “inactive”; for `O=C1CCCc2ccccc21` it is “inactive”. The entry for `CC(C)(C)C(=O)NCCCC(=O)O` is “inactive”. Regarding `C[Se]CC[C@H](N)C(=O)O`, the molecule was called inactive.

Take `CCCCCCCCCCCCCCCCCC(=O)OCCO`: the outcome was inactive. The entry for `NCCCC(=O)O` is “inactive”. With `CN1CCCC(CC2c3ccccc3Sc3ccccc32)C1` (stereo not given), the outcome was inactive. On to `COc1ccc(CCNCC(O)COc2cccc(C)c2)cc1OC` (stereo not given), for which the call was inactive. The entry for `CCN(CC)CCNC(=O)COc1ccc(OC)cc1` is “inactive”; for `CCN1CCc2nc(N)oc2CC1` it is “inactive”. `[O-][n+]1ccccc1SSc1cccc[n+]1[O-]`: the outcome was inactive. As for `COC(=O)c1cccc(Cl)c1`, the outcome was inactive. `CCCCOC(=O)CCS`: the result was inactive. The entry for `CC1(C)CO[C@@H](CC(=O)O)CN1` is “inactive”; for `CC(C)(C)C(=O)OCOP(=O)(COCCn1cnc2c(N)ncnc21)OCOC(=O)C(C)(C)C` it is “inactive”; for `Oc1cc(O)cc(O)c1` it is “inactive”. With `COCc1ccc(COC)cc1`, the molecule was called inactive. With `CC(C(=O)O)c1ccc2c(c1)Cc1cccnc1O2` (stereo not given), the outcome was inactive. Consider `O=C(O)c1ccc(NC(=O)[C@H](Cc2ccc(O)cc2)NC(=O)c2ccccc2)cc1`, for which the result was inactive.

Values taken from PubChem BioAssay (EPA / NIEHS).
